A short description of assay [1]: NCI Yeast Anticancer Drug Screen. Data for the rad50 strain (AID 155).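 Further: 0% = growth of vehicle-only cultures of the same strain.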 The settings on record: S. cerevisiae rad50 strain growth inhibition, stronger effect = higher value. The method, boiled down:
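Relative growth inhibition (compound vs vehicle) was measured in yeast with a defined repair-gene alteration.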

Assay [2] in a line: NCI Yeast Anticancer Drug Screen. Data for the mec2-1 strain (AID 157). The following applies: S. cerevisiae mec2-1 strain, stronger effect = higher value. The gist of the method:
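Compounds were applied to mec2-1 yeast cells. Their growth was then compared with that of vehicle-treated cultures to give growth inhibition.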

A short description of assay [3]: NCI Yeast Anticancer Drug Screen. Data for the sgs1 mgt1 strain (AID 161).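 Further: 0% = growth of cultures given vehicle only.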 The settings on record: S. cerevisiae sgs1 mgt1 strain, stronger effect = higher value. The gist of the method: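 Yeast cells carrying a defined DNA-repair defect were exposed to test compounds. Growth inhibition was measured relative to vehicle-treated controls.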
A short description of assay [4]: NCI Yeast Anticancer Drug Screen. Data for the cln2 rad14 strain (AID 165).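 Further: 0% = growth equal to vehicle treated cultures.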 The settings on record: S. cerevisiae cln2 rad14 strain, stronger effect = higher value. The gist of the method: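 Strain: cln2 rad14 yeast, altered in cell cycle control and DNA damage repair. Read-out: growth inhibition vs vehicle.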
Assay [5] can be described thus: NCI Yeast Anticancer Drug Screen. Data for the bub3 strain (AID 167). The following applies: S. cerevisiae bub3 mutant strain, stronger effect = higher value. The method, boiled down: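 Screening used yeast with an engineered genetic alteration affecting cell cycle control. Compound-exposed cultures were compared with vehicle cultures, and reduced growth was taken as inhibition.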

Assay [6] can be described thus: NCI Yeast Anticancer Drug Screen. Data for the wt2 strain (AID 169).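 Further: 0% = growth of vehicle-treated yeast cultures.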 The following applies: S. cerevisiae wt2 strain growth inhibition, stronger effect = higher value. The method, boiled down: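 Growth of compound-treated yeast is measured and expressed as inhibition relative to vehicle-only controls.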
The nature of assay [7]: NCI Yeast Anticancer Drug Screen. Data for the mlh1 rad18 strain (AID 175). The following applies: S. cerevisiae mlh1 rad18 strain growth inhibition, stronger effect = higher value. The method, boiled down:
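A repair-deficient yeast strain is exposed to test compound, and growth is scored relative to vehicle-treated controls.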

[8] abbreviates: at 5.0 µM (retest, dose inferred, filed as 0.5).
Where [9] appears, read: at 50.0 µM (retest, dose inferred, filed as 5.0).

Values joined by “and” are separate entries in the source; they are usually repeats but may differ in a detail not shown here. Equal values may be shown once. The panel holds about 79,000 compounds, 15% with a hit somewhere; the sample as a whole holds those more often. Some structures have more than one record in an assay (separate samples or runs), and their calls can disagree. Active and inactive are the calls of the source. No stated cut-off is given here; in the data, active means growth inhibition above about 70%; inactive means the rest.

For `CCCn1cnc2c(SCc3ccc(Cl)cc3)nc(N)nc21`, the growth inhibition in assay [1] (setting [8]) is -7% (inactive); in assay [1] (setting [9]) it was 21% (inactive); in assay [1] (at 50.0 µM) it was 96.9% (active); in assay [2] (setting [8]), -5% (inactive); in assay [2] (setting [9]) it was -10% (inactive); in assay [2] (at 50.0 µM) it was 97.5% (active). The growth inhibition in assay [3] (setting [8]) is -3% (inactive); in assay [3] (setting [9]) it was 16% (inactive); in assay [3] (at 50.0 µM), 96.2% (active); in assay [4] (setting [8]) it was -32% (inactive); in assay [4] (setting [9]) it was -64% (inactive); in assay [4] (at 50.0 µM) it was 92.8% (active). In addition, the growth inhibition in assay [5] (setting [8]) was -20% (inactive); in assay [5] (setting [9]) it was 7% (inactive); in assay [5] (at 50.0 µM), 97% (active).
`CCCCCCCCCCCCN`: the growth inhibition in assay [1] (setting [8]) was 71% (active); in assay [1] (setting [9]), 99% (active); in assay [1] (at 50.0 µM), 77.5% (active); in assay [2] (setting [8]) it was 65% (inactive); in assay [2] (setting [9]) it was 99% (active); in assay [2] (at 50.0 µM), 45% (inactive). Also, the growth inhibition in assay [3] (setting [8]) is -4% (inactive); in assay [3] (setting [9]), 98% (active); in assay [3] (at 50.0 µM), 81.8% (active); in assay [4] (setting [8]) it was 73% (active); in assay [4] (setting [9]), 100% (active); in assay [4] (at 50.0 µM) it was 26.6% (inactive). In addition, the growth inhibition in assay [5] (setting [8]) was 56% (inactive); in assay [5] (setting [9]), 98% (active); in assay [5] (at 50.0 µM), 79.7% (active); in assay [6] (at 1.2 µM) it was -14% (inactive); in assay [6] (at 3.7 µM), -21% (inactive); in assay [6] (at 11.0 µM), -9% (inactive). For the same compound, the growth inhibition in assay [6] (at 33.0 µM) was -5% (inactive); in assay [6] (at 100.0 µM), 97% (active); in assay [7] (setting [8]), 70% (active); in assay [7] (setting [9]) it was 100% (active); in assay [7] (at 50.0 µM) it was 72.2% (active).
Consider `Cc1c(C)c(CCl)c(C)c(C)c1CCl`, for which the growth inhibition is 53% (inactive) in assay [1] (setting [8]); 95% (active) in assay [1] (setting [9]); 87.7% (active) in assay [1] (at 50.0 µM); 71% (active) in assay [2] (setting [8]); 96% (active) in assay [2] (setting [9]); 86% (active) in assay [2] (at 50.0 µM). In addition, the growth inhibition was 1% (inactive) in assay [3] (setting [8]); 43% (inactive) in assay [3] (setting [9]); 75.2% (active) in assay [3] (at 50.0 µM); 34% (inactive) in assay [4] (setting [8]); 84% (active) in assay [4] (setting [9]); 72.5% (active) in assay [4] (at 50.0 µM). The growth inhibition in assay [5] (setting [8]) is 14% (inactive); in assay [5] (setting [9]), 39% (inactive); in assay [5] (at 50.0 µM), 61.5% (inactive); in assay [6] (at 1.2 µM) it was 0% (inactive); in assay [6] (at 3.7 µM), 25% (inactive); in assay [6] (at 11.0 µM) it was 71% (active). The growth inhibition in assay [6] (at 33.0 µM) was 82% (active); in assay [6] (at 100.0 µM), 83% (active); in assay [7] (setting [8]), 66% (inactive); in assay [7] (setting [9]), 95% (active); in assay [7] (at 50.0 µM), 82% (active).
Consider `CCCCCCCCCCNC1CC(OC2CC(O)(C(O)CO)Cc3c(O)c4c(c(O)c32)C(=O)c2c(OC)cccc2C4=O)OC(C)C1O` (stereo unspecified), for which the growth inhibition in assay [1] (setting [8]) is 96% (active); in assay [1] (setting [9]) it was 97% (active); in assay [1] (at 50.0 µM), 85.8% (active); in assay [2] (setting [8]) it was 99% (active); in assay [2] (setting [9]), 98% (active); in assay [2] (at 50.0 µM) it was 89.7% (active). In addition, the growth inhibition in assay [3] (setting [8]) is 95% (active); in assay [3] (setting [9]) it was 98% (active); in assay [3] (at 50.0 µM), 90.2% (active); in assay [4] (setting [8]) it was 80% (active); in assay [4] (setting [9]) it was 96% (active); in assay [4] (at 50.0 µM), 88.2% (active). For the same compound, the growth inhibition in assay [5] (setting [8]) is 49% (inactive); in assay [5] (setting [9]) it was 97% (active); in assay [5] (at 50.0 µM), 87.8% (active); in assay [7] (setting [8]), 99% (active); in assay [7] (setting [9]) it was 96% (active).
With `COc1cccc(-c2nnc(-c3ccccc3)o2)c1`, the growth inhibition in assay [1] (setting [8]) was 32% (inactive) and 33% (inactive); in assay [1] (setting [9]) it was 36% (inactive) and 55% (inactive); in assay [1] (at 50.0 µM), 29.4% (inactive) and 89.1% (active); in assay [2] (setting [8]) it was 36% (inactive) and 45% (inactive); in assay [2] (setting [9]), 40% (inactive) and 55% (inactive); in assay [2] (at 50.0 µM), 16.4% (inactive) and 85.8% (active). The growth inhibition in assay [3] (setting [8]) was -1% (inactive) and 11% (inactive); in assay [3] (setting [9]) it was 52% (inactive) and 99% (active); in assay [3] (at 50.0 µM) it was 33.5% (inactive) and 89.4% (active); in assay [4] (setting [8]), 73% (active) and 21% (inactive); in assay [4] (setting [9]) it was 18% (inactive) and 98% (active); in assay [4] (at 50.0 µM) it was 32.5% (inactive) and 80.2% (active). The growth inhibition in assay [5] (setting [8]) was 30% (inactive) and 13% (inactive); in assay [5] (setting [9]) it was 85% (active) and 98% (active); in assay [5] (at 50.0 µM), 71% (active) and 15.5% (inactive); in assay [6] (at 1.2 µM) it was 20% (inactive); in assay [6] (at 3.7 µM), 7% (inactive); in assay [6] (at 11.0 µM), 4% (inactive). The growth inhibition in assay [6] (at 33.0 µM) was 46% (inactive); in assay [6] (at 100.0 µM), 97% (active); in assay [7] (setting [8]), 30% (inactive) and 34% (inactive); in assay [7] (setting [9]), 44% (inactive) and 54% (inactive); in assay [7] (at 50.0 µM) it was 16.9% (inactive) and 84.1% (active).
With `Cc1nc(N=C(N)N)nc2ccc3ccccc3c12`, the growth inhibition was 39% (inactive) in assay [1] (setting [8]); 38% (inactive) in assay [1] (setting [9]); 80.8% (active) in assay [1] (at 50.0 µM); 43% (inactive) in assay [2] (setting [8]); 69% (inactive) in assay [2] (setting [9]); 37.9% (inactive) in assay [2] (at 50.0 µM). The growth inhibition in assay [3] (setting [8]) was -13% (inactive); in assay [3] (setting [9]), 98% (active); in assay [3] (at 50.0 µM) it was 64.7% (inactive); in assay [4] (setting [8]) it was 62% (inactive); in assay [4] (setting [9]), 99% (active); in assay [4] (at 50.0 µM) it was 34.8% (inactive). The growth inhibition is -14% (inactive) in assay [5] (setting [8]); 96% (active) in assay [5] (setting [9]); 63.9% (inactive) in assay [5] (at 50.0 µM); 6% (inactive) in assay [6] (at 1.2 µM); 12% (inactive) in assay [6] (at 3.7 µM); 0% (inactive) in assay [6] (at 11.0 µM). Moreover, the growth inhibition in assay [6] (at 33.0 µM) is 30% (inactive); in assay [6] (at 100.0 µM), 97% (active); in assay [7] (setting [8]), 28% (inactive); in assay [7] (setting [9]), 34% (inactive); in assay [7] (at 50.0 µM), 69.6% (inactive).
In the case of `CN(C)CCNc1ccc(CO)c2oc3ccc(O)cc3c(=O)c12`, the growth inhibition in assay [1] (setting [8]) is 17% (inactive); in assay [1] (setting [9]), 41% (inactive); in assay [1] (at 50.0 µM), 26.5% (inactive); in assay [2] (setting [8]), 13% (inactive); in assay [2] (setting [9]), 41% (inactive); in assay [2] (at 50.0 µM), 59.9% (inactive). Moreover, the growth inhibition is 13% (inactive) in assay [3] (setting [8]); 36% (inactive) in assay [3] (setting [9]); 9.95% (inactive) in assay [3] (at 50.0 µM); 22% (inactive) in assay [4] (setting [8]); 28% (inactive) in assay [4] (setting [9]); -14.1% (inactive) in assay [4] (at 50.0 µM). Further, the growth inhibition in assay [5] (setting [8]) is 15% (inactive); in assay [5] (setting [9]), 66% (inactive); in assay [5] (at 50.0 µM), 49% (inactive); in assay [7] (setting [8]), 21% (inactive); in assay [7] (setting [9]), 63% (inactive).

Source of the values: PubChem BioAssay (NCI).
